# Source: PubChem BioAssay
# Vif-APOBEC3F blk: inhibitors of Vif-A3F interaction; Potency, µM (highest dose often 46.1 µM), for inactives: top-dose activity, negative = active; AID 602313; HeLa A3F-eYFP + Vif (tagged APOBEC3F with the HIV-1 protein that degrades it), YFP fluorescence increase; hit rate 0.2% among 390,000; note: potency is the fitted concentration of half-maximal effect; % of control where 0% means no effect; nearly all actives have a fitted effect of over 65% in size
#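 HeLa cells stably expressing A3F-eYFP plus Vif, plated and incubated overnight at 37 deg C, then exposed to compounds overnight at 37 deg C. Blocked degradation read as raised yellow fluorescence (Ex 488/Em 500-530).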
# PLK1 PBD inh: PLK1 (human) polo-box domain binding inhibition; Plk1 PBD binding of FITC phosphopeptide, fluorescence polarization; Potency, µM, for the others: max response, negative = inhibition, hits mostly inhibitors; hit rate 2.8% among 360,000; P53350; AID 720504; note: potency is the fitted concentration of half-maximal effect; series mostly up to about 57 µM; % is set by controls: 0 for no effect and ±100 for the full control effect; nearly all actives have a fitted effect of over 65% in size
# TSHR antag: blocks TSH signaling through the human TSH receptor | P16473 | TSHR-expressing cells, TSH-stimulated cAMP HTRF, 2 h; active compounds read low | activity change, negative = inhibition, % at 11.5 µM | hit rate 0.2% among 330,000;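 active = activity change below a set negative limit, meaning inhibition stronger than a set level, cut at about -70% in these data; inconclusive = activity change between two set negative limits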; note: % is set by controls: 0 for no effect and ±100 for the full control effect
# Target sequence (P16473 whole entry, looked up): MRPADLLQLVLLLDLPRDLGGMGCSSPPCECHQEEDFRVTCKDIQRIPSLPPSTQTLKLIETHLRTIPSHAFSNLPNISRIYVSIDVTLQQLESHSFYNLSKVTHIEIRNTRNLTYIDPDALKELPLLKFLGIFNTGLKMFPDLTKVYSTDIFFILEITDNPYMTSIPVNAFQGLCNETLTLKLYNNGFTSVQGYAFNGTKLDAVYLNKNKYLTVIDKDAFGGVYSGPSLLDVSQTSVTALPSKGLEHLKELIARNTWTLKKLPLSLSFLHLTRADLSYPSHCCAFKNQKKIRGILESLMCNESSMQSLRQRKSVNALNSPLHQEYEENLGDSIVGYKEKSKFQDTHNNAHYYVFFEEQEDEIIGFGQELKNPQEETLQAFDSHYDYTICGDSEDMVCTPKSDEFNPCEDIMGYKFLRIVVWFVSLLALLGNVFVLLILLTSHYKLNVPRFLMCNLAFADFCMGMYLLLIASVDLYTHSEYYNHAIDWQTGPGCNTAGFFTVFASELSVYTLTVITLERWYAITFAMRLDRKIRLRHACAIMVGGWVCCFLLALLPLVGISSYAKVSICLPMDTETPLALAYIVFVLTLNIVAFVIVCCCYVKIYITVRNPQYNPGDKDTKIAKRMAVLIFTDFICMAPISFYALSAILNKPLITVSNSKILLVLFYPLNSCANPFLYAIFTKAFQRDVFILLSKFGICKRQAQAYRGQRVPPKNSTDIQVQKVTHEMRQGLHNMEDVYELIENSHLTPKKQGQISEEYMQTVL
#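 Inhibition of cAMP made by TSHR-expressing cells under TSH stimulation (4nM final, EC80; 2 h, 37 deg C) is quantified with a one-step lysis HTRF kit, anti-cAMP cryptate versus cAMP-d2.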
# Vif-APOBEC3G blk: blocks the Vif interaction with human APOBEC3G; HeLa A3G-eYFP + Vif (tagged APOBEC3G with the HIV-1 protein that degrades it), YFP fluorescence, overnight; Potency, µM (highest dose often 46.1 µM), for inactives: at the top dose activity, negative = active, hits mostly inhibitors; Q9HC16; hit rate 0.076% among 410,000; note: potency is the fitted concentration of half-maximal effect; % is set by controls: 0 for no effect and ±100 for the full control effect; nearly all actives have a fitted effect of over 60% in size
#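 HeLa cells stably expressing Vif and C-terminally eYFP-tagged A3G, seeded overnight at 37 deg C, then exposed to compound by pintool overnight at 37 deg C. Rise in yellow fluorescence (Ex 488/Em 500-530, Acumen) marks blocked Vif-driven A3G degradation.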
# VDR inh: vitamin D3 receptor (human) inhibition; P11473; hit rate 0.93% among 400,000; VDR-SRC2-3 peptide fluorescence polarization, 2 h; Potency, µM, for the others: max response, negative = inhibition, hits mostly inhibitors; note: potency is the fitted concentration of half-maximal effect; % is set by controls: 0 for no effect and ±100 for the full control effect
#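 Reagent solutions, kept cold and dark, are dispensed first; compounds are then pinned in at 23 nl, plates briefly spun, and incubated 2 h at ambient temperature. Inhibition of VDR–SRC2-3 peptide binding is read by fluorescence polarization.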
# Numbers without * were called inactive; ? = inconclusive; nt = no result shown; ! = a repeat was not active. The list is not random: actives were taken first. Their share in the collection is about 3.1%. Unless noted, calls come from the whole dose curve; as a rule, active = well fitted curve in the direction sought with a large enough effect; inconclusive = small, poorly fitted or top-dose-only effect, or another doubt; inactive = no such curve, though single readings can be large; an effect the other way counts as inactive or inconclusive.
SMILES,Vif-APOBEC3F blk,PLK1 PBD inh,TSHR antag,Vif-APOBEC3G blk,VDR inh
Cc1ccc(NC(=O)CN(C)Cc2c(O)ccc3ccccc23)cc1,2%,3.8µM*,-8,-4%,79µM*
Cc1cc(=O)n(Cc2ccc(F)cc2Cl)c2c1c(C)nn2C,1%,nt,nt,3%,6%
COc1ccc(/C=C2\C(=O)ON=C2c2ccccc2)cc1,3%,1.5µM*,-8,-20%,?
COC(=O)CSc1nc2c(c(-c3ccc(O)cc3)c1C#N)CCCC2,0%,-18%,-4,-11%,-2%
N#Cc1cccc(-c2ccc3ncnc(NCc4ccccc4)c3c2)c1,nt,nt,nt,nt,-9%
Nc1c(C(=O)NCc2cccnc2)sc(=S)n1-c1ccccc1,-3%,17µM*,-8,-1%,?
COC(=O)c1ccccc1NC1=C/C(=N\S(=O)(=O)c2cccs2)c2ccccc2C1=O,3%,19µM*,19,-10%,?
CN(C)c1ccc(NC(=O)Nc2ccc3c(c2)c(=O)n(C)n3-c2ccccc2)cc1,nt,-8%,nt,-12%,nt
Cn1c(CS/C(N)=N/N=C/c2ccccc2)c(Br)c(=O)n1-c1ccccc1,17%,24µM*,-1,0%,50µM*
O=C(OCn1ncc(Br)c(Br)c1=O)c1ccccc1Cl,5%,19µM*,-5,?,22µM*
O=C(O)c1cc(O)c2c(c1)[C@@H]([C@H]1c3cc(C(=O)O)cc(O)c3C(=O)c3c(O[C@@H]4O[C@H](CO)[C@@H](O)[C@H](O)[C@H]4O)cccc31)c1cccc(OC3O[C@H](CO)[C@@H](O)[C@H](O)[C@H]3O)c1C2=O (some centres not stated),2%,0.84µM*,-4,3%,-29%
CN(CC(=O)Nc1c(Cl)cccc1Cl)C(=O)Cc1ccc2c(c1)CCC2,6%,15µM*,4,0%,?
CCn1cc(S(=O)(=O)c2ccccc2)c(=O)c2cc(F)c(N3CCN(c4ccccc4)CC3)cc21,-5%,nt,nt,-1%,8%
Cc1cc(C)c2ccc(=S)[nH]c2n1,3%,15µM*,1,-3%,-18%
O=C(Nc1ccc(OC(F)(F)F)cc1)C(NS(=O)(=O)c1cccc2nsnc12)c1ccccc1 (configuration not stated),3%,nt,nt,5%,-15%
COc1cc(C=O)cc(OC)c1[N+](=O)[O-],nt,nt,nt,-6%,nt
O=Cc1ccc(Sc2nnc(-c3ccccc3)o2)c([N+](=O)[O-])c1,-2%,?,-5,?,79µM*
COc1ccc(NC(=O)c2sc3nc4c(cc3c2N)CN(Cc2ccccc2)CC4)c(OC)c1,11µM*,nt,nt,?,10%
CCN(CC)CCOC(=O)c1ccc(NC(=O)c2cc3c(s2)-c2ccccc2OC3)cc1,8%,nt,nt,?,20%
Cc1ccc(-c2csc(NC(=O)c3cccc(C)c3)c2C(=O)O)cc1,2%,?,nt,4%,-22%
Cn1cc(Cl)c(C(=O)NC(=S)Nc2sc3c(c2C#N)CCCCC3)n1,-3%,12µM*,-8,2%,?
COc1cc(/C=N/n2cnnc2)ccc1OC(=O)c1cccnc1,-2%,7.5µM*,3,0%,?
COc1ccc(Cl)cc1NC(=O)Cn1c(=O)n(CCC(=O)NCc2ccc3c(c2)OCO3)c(=O)c2ccccc21,?,nt,nt,?,-11%
COc1cc(C)c(/C=C/C(C)=C/C=C/C(C)=C/C(=O)O)c(C)c1C,-17%,30µM*,nt,1%,45µM*!
COc1ncc2nc(-c3cc(F)cc(F)c3)c(=O)n(CCc3ccccc3)c2n1,nt,nt,nt,nt,-3%
SMILES,Vif-APOBEC3F blk,PLK1 PBD inh,TSHR antag,Vif-APOBEC3G blk,VDR inh
CCOC(=O)/C(C#N)=N\Nc1cc(Cl)ccc1OC,10µM*,-10%,0,-5%,-3%
CC(C)Cc1cc(C(=O)Nc2sc3c(c2C#N)CCCC3)no1,-9%,?,8,-12%,-22%
Clc1ccccc1-c1cc(NCc2ccccc2)ncn1,nt,nt,nt,nt,45µM*
CCCCCCCCCCOC(=O)C[N+](C)(C)C/C=C(/C)Cl,0%,30µM*,-3,4%,-25%
C=C1C=CS(=O)(=O)N(Cc2ccccc2)C1,nt,nt,nt,-1%,-7%
NCCCC[C@H](N)C(=O)N[C@@H](CCCN=C(N)N)C(=O)N1CCC[C@H]1C(=O)N1CCC[C@H]1C(=O)NCC(=O)N[C@@H](Cc1ccccc1)C(=O)N[C@@H](CO)C(=O)N1CCC[C@H]1C(=O)N[C@@H](Cc1ccccc1)C(=O)O,nt,nt,nt,nt,-3%
O=S(=O)(c1cccc(S(=O)(=O)N2CCC(Cc3ccccc3)CC2)c1)N1CCOCC1,-4%,27µM*,-13,6%,4%
Cc1ccc(-n2c(=S)[nH]c3sc4c(c3c2=O)CCC4)cc1,?,24µM*,43,-1%,6%
COc1ccc(-c2nnc3n2N=C(C)CS3)cc1,2%,-3%,29,-2%,1%
Cc1cccc(C)c1Nc1n[nH]c(=S)s1,-1%,?,nt,0%,nt
O=C(CSc1nc2c(oc3ccccc32)c(=O)[nH]1)Nc1cccc(Cl)c1,-8%,nt,nt,-12%,-8%
N#Cc1nc(-c2ccc(Cl)cc2)oc1NCc1ccco1,-7%,27µM*,-10,0%,-11%
COc1ccc(-c2csc(/C(C#N)=C\c3ccc(O)c([N+](=O)[O-])c3)n2)cc1OC,-15%,27µM*,-72*,0%,2%
Cc1ccc(C(=O)N2CCc3cc(CNC(=O)CSc4ccccc4)ccc32)cc1,1%,nt,nt,2%,7%
C=CCSC1=C(C#N)C(c2ccccc2OCC)C(C#N)C(=O)N1 (configuration not stated),-1%,27µM*,0,-8%,-19%
O=C(O)c1cccc(Cn2c(Cl)c(/C=N/NC(=O)c3cc4ccccc4cc3O)sc2=O)c1,7%,27µM*,-19,?,?
COC(=O)c1c(NC(=O)COC(=O)CNC(=O)c2ccco2)sc(C)c1C,-6%,-11%,-2,-8%,-3%
CCOC(=O)C1=NOC(CNC(=O)C2=NOC(CNC(=O)c3c(-c4ccccc4Cl)noc3C)C2)C1 (configuration not stated),-13%,-2%,11,-3%,15%
COc1ccc(CC(=O)N2CCc3cc(OC)c(OC)cc3C2COc2ccc3c(C)cc(=O)oc3c2)cc1OC (configuration not stated),-6%,nt,nt,3%,22%
O=C(Nc1ccc(Oc2ccc(NC(=O)Nc3ccccc3Cl)cc2)cc1)Nc1ccccc1Cl,11µM*,4%,9,-2%,-2%
CC(=O)C1=C(C)NC2(O)c3ccccc3C(=O)C12O (configuration not stated),2%,-3%,13,1%,-18%
COc1ccccc1CNC(=O)c1cn(C)c(=O)c2cc(OC)c(OC)cc12,-5%,19µM*,nt,-3%,?
O=C(O)COc1ccccc1C=NNc1ccc([N+](=O)[O-])cc1S(=O)(=O)Nc1ccc(Cl)cc1,-13%,24µM*,-16,2%,?
COc1ccc(Cn2ccc3nc(C)c(C(=O)Nc4ccc(OC(F)(F)F)cc4)cc3c2=O)cc1,-3%,nt,nt,-1%,5%
